Laboratory results as given in PubChem BioAssay (EPA / NIEHS).
Calls of active or inactive are those of the source. How the source made its calls: active means hit-call score of the fitted dose curve at least 0.9, where 1 is the maximum; inactive means score below 0.9.

Assays:
Conditions in all cases: mRNA level, 48 h; actives raise or lower the signal
[1] = read-out: Early growth response protein 1 (EGR1) transcription factor, EGR1 (gene 1958); experiment: LTEA_HepaRG_EGR1: Life Technologies and Expression Analysis (LTEA) Assay for Early growth response protein 1 (EGR1) transcription factor using HepaRG (AID 2283490)
How it was run: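 Differentiated human HepaRG cells in serum-free induction medium were exposed in duplicate for 48 h to eight concentrations (top 100 uM, half-log steps) in 0.5% DMSO. EGR1 mRNA was quantified by qRT-PCR, normalized to ACTB, GAPDH and POLR2A, and fitted bidirectionally versus DMSO.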

[2] = read-out: Ezrin (EZR), EZR (gene 7430); experiment: LTEA_HepaRG_EZR: Life Technologies and Expression Analysis (LTEA) Assay for Ezrin (EZR) using HepaRG (AID 2283491)
How it was run: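 Gain or loss of EZR mRNA is scored relative to 0.5% DMSO in human HepaRG cultures treated 48 h with test chemicals in duplicate, eight half-log concentrations from 100 uM.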

[3] = read-out: Cytochrome P450 3A7 (Homo sapiens) (UniProt P24462); experiment: LTEA_HepaRG_CYP3A7: Life Technologies and Expression Analysis (LTEA) Assay for CYP3A7 using HepaRG (AID 2283492)
How it was run: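 Differentiated HepaRG cells in serum-free induction medium exposed 48 h in duplicate to 8-point half-log series from 100 uM top in 0.5% DMSO. CYP3A7 mRNA by qRT-PCR, normalized to ACTB/GAPDH/POLR2A, bidirectional fit versus DMSO.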

CYP3A5 (gene 1577) = experiment: LTEA_HepaRG_CYP3A5: Life Technologies and Expression Analysis (LTEA) Assay for CYP3A5 using HepaRG (AID 2283493)
How it was run: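 HepaRG plated 48 h, switched to serum-free induction medium, chemicals added 48 h (max 100 uM, half-log, 0.5% DMSO). RNA isolated; CYP3A5 by TaqMan qRT-PCR. Gain/loss vs DMSO.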

[4] = read-out: Fatty Acid-Binding Protein 1 (FABP1), FABP1 (gene 2168); experiment: LTEA_HepaRG_FABP1: Life Technologies and Expression Analysis (LTEA) Assay for Fatty Acid-Binding Protein 1 (FABP1) using HepaRG (AID 2283494)
How it was run: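 Differentiated human HepaRG cells were exposed in duplicate for 48 h in serum-free induction medium to 8-point half-log concentration series topping at 100 uM in 0.5% DMSO. FABP1 mRNA measured by TaqMan qRT-PCR, normalized to ACTB/GAPDH/POLR2A; bidirectional fit versus DMSO.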

[5] = read-out: Cytochrome P450 7A1 (Homo sapiens) (UniProt P22680); experiment: LTEA_HepaRG_CYP7A1: Life Technologies and Expression Analysis (LTEA) Assay for Cytochrome P450 7A1 (CYP7A1) using HepaRG (AID 2283496)
How it was run: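 HepaRG cells plated 48 h, then switched to serum-free induction medium and exposed in duplicate for 48 h to 8-point half-log series from 100 uM in 0.5% DMSO. CYP7A1 mRNA by qRT-PCR (TaqMan), normalized to ACTB/GAPDH/POLR2A; bidirectional fit versus DMSO.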

[6] = read-out: Glutathione S-Transferase (GSTA2), GSTA2 (gene 2939); experiment: LTEA_HepaRG_GSTA2: Life Technologies and Expression Analysis (LTEA) Assay for Glutathione S-Transferase (GSTA2) using HepaRG (AID 2283497)
How it was run: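 Human HepaRG cells, plated 48 h, then exposed in serum-free induction medium for 48 h to eight half-log concentrations up to 100 uM in 0.5% DMSO, duplicate. GSTA2 mRNA by qRT-PCR, normalized to ACTB/GAPDH/POLR2A; bidirectional fit versus DMSO.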

[7] = read-out: Glutamate-cysteine ligase catalytic (GCLC), GCLC (gene 2729); experiment: LTEA_HepaRG_GCLC: Life Technologies and Expression Analysis (LTEA) Assay for Glutamate-cysteine ligase catalytic (GCLC) using HepaRG (AID 2283498)
How it was run: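 Differentiated human HepaRG cells, plated 48 h then switched to serum-free induction medium, were exposed in duplicate for 48 h to 8 half-log concentrations topping at 100 uM in 0.5% DMSO. GCLC mRNA was quantified by qRT-PCR against ACTB, GAPDH and POLR2A.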

[8] = read-out: growth arrest and DNA damage 45 (GADD45G), GADD45G (gene 10912); experiment: LTEA_HepaRG_GADD45G: Life Technologies and Expression Analysis (LTEA) Assay for growth arrest and DNA damage 45 (GADD45G) using HepaRG (AID 2283499)
How it was run: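 Differentiated human HepaRG cells, 48 h post-plating, exposed 48 h in serum-free induction medium to 8 half-log concentrations (top 100 uM, 0.5% DMSO) in duplicate. GADD45G mRNA measured by Fluidigm TaqMan qRT-PCR, normalized to ACTB, GAPDH, POLR2A; bidirectional fit versus DMSO.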

[9] = read-out: Glutamate-cysteine ligase regulatory (GCLM), GCLM (gene 2730); experiment: LTEA_HepaRG_GCLM: Life Technologies and Expression Analysis (LTEA) Assay for Glutamate-cysteine ligase regulatory (GCLM) using HepaRG (AID 2283500)
How it was run: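 Cells were plated, cultured 48 h, switched to serum-free induction medium, then dosed in duplicate for 48 h at eight half-log concentrations up to 100 uM. RNA was then profiled by qRT-PCR; gain or loss versus DMSO was fitted.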

[10] = read-out: Glutathione S-transferase M3 (GSTM3), GSTM3 (gene 2947); experiment: LTEA_HepaRG_GSTM3: Life Technologies and Expression Analysis (LTEA) Assay for Glutathione S-transferase M3 (GSTM3) using HepaRG (AID 2283501)
How it was run: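 Differentiated human HepaRG cells were exposed in duplicate for 48 h in serum-free induction medium, 8 points from 100 uM top in half-log steps, 0.5% DMSO. GSTM3 mRNA was measured by TaqMan qRT-PCR, normalized to ACTB, GAPDH and POLR2A; bidirectional fit versus DMSO.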

[11] = read-out: Heat shock 70 kDa protein 1 (HSPA1A), gene 3303; experiment: LTEA_HepaRG_HSPA1A: Life Technologies and Expression Analysis (LTEA) Assay for Heat shock 70 kDa protein 1 (HSPA1A) using HepaRG (AID 2283502)
How it was run: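 Readout is HSPA1A transcript level by microfluidic qRT-PCR, normalized to three housekeeping genes and analysed for gain or loss of signal relative to 0.5% DMSO. Human HepaRG cultures received test chemicals for 48 h at up to 100 uM.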

[12] = read-out: 3-Hydroxy-3-Methylglutaryl-CoA Synthase 2 (HMGCS2), HMGCS2 (gene 3158); experiment: LTEA_HepaRG_HMGCS2: Life Technologies and Expression Analysis (LTEA) Assay for 3-Hydroxy-3-Methylglutaryl-CoA Synthase 2 (HMGCS2) using HepaRG (AID 2283504)
How it was run: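 Human HepaRG cells in serum-free induction medium were exposed in duplicate for 48 h to 8-point half-log series from 100 uM top in 0.5% DMSO. HMGCS2 mRNA measured by TaqMan qRT-PCR, normalised to ACTB, GAPDH, POLR2A; bidirectional fit versus DMSO.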

HGF (gene 3082) = experiment: LTEA_HepaRG_HGF: Life Technologies and Expression Analysis (LTEA) Assay for Hepatocyte Growth Facto (HGF) using HepaRG (AID 2283505)
How it was run: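 Differentiated HepaRG cells in serum-free induction medium exposed 48 h in duplicate, 8 half-log concentrations from 100 uM in 0.5% DMSO. HGF mRNA by qRT-PCR, normalised to ACTB, GAPDH, POLR2A; bidirectional fitting.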

[13] = read-out: Insulin Like Growth Factor 1 (IGF1), IGF1 (gene 3479); experiment: LTEA_HepaRG_IGF1: Life Technologies and Expression Analysis (LTEA) Assay for Insulin Like Growth Factor 1 (IGF1) using HepaRG (AID 2283506)
How it was run: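 HepaRG, plated 48 h, then switched to serum-free induction media; test chemical 8-pt half-log from 100 uM (0.5% DMSO), duplicate, 48 h. Lysis in RLT, TaqMan qRT-PCR, norm. ACTB/GAPDH/POLR2A. Bidirectional fit vs DMSO.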

[14] = read-out: Insulin-like growth factor-binding protein 1 (IGFBP1), IGFBP1 (gene 3484); experiment: LTEA_HepaRG_IGFBP1: Life Technologies and Expression Analysis (LTEA) Assay for Insulin-like growth factor-binding protein 1 (IGFBP1) using HepaRG (AID 2283508)
How it was run: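 HepaRG cells, plated 48 h then switched to serum-free induction medium, exposed in duplicate for 48 h to 8-point half-log series from 100 uM in 0.5% DMSO. mRNA measured by qRT-PCR, normalized to ACTB/GAPDH/POLR2A; bidirectional fit versus DMSO.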

[15] = read-out: Interleukin 6 Receptor (IL6R), IL6R (gene 3570); experiment: LTEA_HepaRG_IL6R: Life Technologies and Expression Analysis (LTEA) Assay for Interleukin 6 Receptor (IL6R) using HepaRG (AID 2283510)
How it was run: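 Readout is IL6R transcript level by TaqMan qRT-PCR, normalized to three housekeeping genes and fitted bidirectionally against 0.5% DMSO controls. Human HepaRG cells received chemicals for 48 h in serum-free induction medium, highest concentration 100 uM.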

[16] = read-out: Interleukin 6 (IL6), IL6 (gene 3569); experiment: LTEA_HepaRG_IL6: Life Technologies and Expression Analysis (LTEA) Assay for Interleukin 6 (IL6) using HepaRG (AID 2283509)
How it was run: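 Differentiated human HepaRG cells, plated 48 h then switched to serum-free induction medium, were exposed in duplicate for 48 h to eight half-log concentrations up to 100 uM in 0.5% DMSO. IL6 mRNA measured by qRT-PCR, normalized to ACTB/GAPDH/POLR2A.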

[17] = read-out: Intercellular Adhesion Molecule 1 (ICAM1), ICAM1 (gene 3383); experiment: LTEA_HepaRG_ICAM1: Life Technologies and Expression Analysis (LTEA) Assay for Intercellular Adhesion Molecule 1 (ICAM1) using HepaRG (AID 2283507)
How it was run: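 Differentiated human HepaRG cells in serum-free induction medium exposed 48 h in duplicate to 8 half-log concentrations (top 100 uM, 0.5% DMSO). ICAM1 mRNA quantified by TaqMan qRT-PCR, normalized to ACTB, GAPDH and POLR2A; bidirectional fitting versus DMSO.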

Sequence of Cytochrome P450 3A7 (Homo sapiens) (P24462 whole entry, looked up): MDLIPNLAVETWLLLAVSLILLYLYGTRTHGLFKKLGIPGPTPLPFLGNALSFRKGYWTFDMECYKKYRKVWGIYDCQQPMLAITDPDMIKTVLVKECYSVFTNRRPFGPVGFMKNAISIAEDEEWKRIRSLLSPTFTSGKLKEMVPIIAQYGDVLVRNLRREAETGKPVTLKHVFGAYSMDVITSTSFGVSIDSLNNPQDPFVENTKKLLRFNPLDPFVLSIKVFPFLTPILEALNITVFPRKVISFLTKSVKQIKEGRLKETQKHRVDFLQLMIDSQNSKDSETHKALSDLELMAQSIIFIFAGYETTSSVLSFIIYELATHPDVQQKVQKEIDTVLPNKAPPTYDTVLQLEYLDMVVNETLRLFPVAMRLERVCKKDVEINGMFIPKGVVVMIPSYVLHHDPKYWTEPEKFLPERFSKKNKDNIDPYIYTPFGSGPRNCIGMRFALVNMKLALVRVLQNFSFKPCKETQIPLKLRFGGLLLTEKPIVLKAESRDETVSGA

## CCOC(=O)c1ccccc1C(=O)OCC
[1]
  outcome: inactive
[2]
  outcome: inactive
[3]
  outcome: inactive
CYP3A5 (gene 1577)
  outcome: inactive
[4]
  outcome: inactive
[5]
  outcome: inactive
[6]
  outcome: inactive
[7]
  outcome: inactive
[8]
  outcome: inactive
[9]
  outcome: inactive
[10]
  outcome: inactive
[11]
  outcome: inactive
[12]
  outcome: inactive
HGF (gene 3082)
  outcome: inactive
[13]
  outcome: inactive
[14]
  outcome: inactive
[15]
  outcome: inactive

## O=[N+]([O-])c1ccc(Cl)c(Cl)c1
[1]
  outcome: inactive
[2]
  outcome: inactive
[3]
  outcome: inactive
CYP3A5 (gene 1577)
  outcome: inactive
[4]
  outcome: inactive
[5]
  outcome: inactive
[7]
  outcome: inactive
[8]
  outcome: inactive
[9]
  outcome: inactive
[10]
  outcome: inactive
[11]
  outcome: inactive
[12]
  outcome: inactive
HGF (gene 3082)
  outcome: inactive
[13]
  outcome: inactive
[14]
  outcome: inactive
[15]
  outcome: inactive

## CCCCc1ccccc1
[1]
  outcome: inactive
[2]
  outcome: inactive
[3]
  outcome: inactive
CYP3A5 (gene 1577)
  outcome: inactive
[4]
  outcome: inactive
[5]
  outcome: inactive
[7]
  outcome: inactive
[8]
  outcome: inactive
[9]
  outcome: inactive
[10]
  outcome: inactive
[11]
  outcome: inactive
[12]
  outcome: inactive
HGF (gene 3082)
  outcome: inactive
[13]
  outcome: inactive
[14]
  outcome: inactive
[16]
  outcome: inactive
[15]
  outcome: inactive

## CN(C)C(=O)Cl
[1]
  outcome: inactive
[2]
  outcome: inactive
[3]
  outcome: inactive
CYP3A5 (gene 1577)
  outcome: inactive
[4]
  outcome: inactive
[5]
  outcome: inactive
[7]
  outcome: inactive
[8]
  outcome: inactive
[9]
  outcome: inactive
[10]
  outcome: inactive
[11]
  outcome: inactive
[12]
  outcome: inactive
HGF (gene 3082)
  outcome: inactive
[13]
  outcome: inactive
[14]
  outcome: inactive
[15]
  outcome: inactive

## O=C(O)C1C(C(=O)O)C2(Cl)C(Cl)=C(Cl)C1(Cl)C2(Cl)Cl (configuration not stated)
[1]
  outcome: inactive
[2]
  outcome: inactive
[3]
  outcome: inactive
CYP3A5 (gene 1577)
  outcome: inactive
[4]
  outcome: inactive
[5]
  outcome: inactive
[7]
  AC50: 50 µM (active)
[8]
  outcome: inactive
[9]
  outcome: inactive
[10]
  outcome: inactive
[11]
  outcome: inactive
[12]
  outcome: inactive
HGF (gene 3082)
  outcome: inactive
[13]
  outcome: inactive
[14]
  outcome: inactive
[16]
  outcome: inactive
[15]
  outcome: inactive

## c1ccc(OP(Oc2ccccc2)Oc2ccccc2)cc1
[1]
  outcome: inactive
[2]
  outcome: inactive
[3]
  outcome: inactive
CYP3A5 (gene 1577)
  outcome: inactive
[4]
  outcome: inactive
[5]
  outcome: inactive
[7]
  outcome: inactive
[8]
  outcome: inactive
[9]
  outcome: inactive
[10]
  outcome: inactive
[11]
  outcome: inactive
[12]
  outcome: inactive
HGF (gene 3082)
  outcome: inactive
[13]
  outcome: inactive
[14]
  outcome: inactive
[16]
  outcome: inactive
[15]
  outcome: inactive

## [N-]=[N+]=[N-]
[1]
  outcome: inactive
[2]
  AC50: 50 µM (active)
[3]
  outcome: inactive
CYP3A5 (gene 1577)
  outcome: inactive
[4]
  AC50: 77.6 µM (active)
[5]
  outcome: inactive
[7]
  outcome: inactive
[8]
  AC50: 78.1 µM (active)
[9]
  AC50: 95 µM (active)
[10]
  outcome: inactive
[11]
  outcome: inactive
[12]
  AC50: 77 µM (active)
HGF (gene 3082)
  outcome: inactive
[13]
  AC50: 68.6 µM (active)
[17]
  outcome: inactive
[14]
  AC50: 86.4 µM (active)
[15]
  outcome: inactive
